Results from PubChem BioAssay (EPA / NIEHS).
“And” between values parts separate entries of the source, which are not always exact repeats. Equal entries are not always repeated. Inconclusive results are not listed. The source made the active and inactive calls. The calls were made as follows: active = hit-call score of the fitted dose curve at least 0.9, where 1 is the maximum; inconclusive = response in the unintended direction; inactive = score below 0.9.

These compounds were tested against human Aurora Kinase A - serine/threonine-protein Kinase 6 (AurA), AURKA (gene 6790) (UniProt O14965) (assay: NVS_ENZ_hAurA: NovaScreen (NVS) Enzymatic Assay for human Aurora Kinase A - serine/threonine-protein Kinase 6 (AurA) (AID 2283142)).
human Aurora Kinase A - serine/threonine-protein Kinase 6 (AurA), AURKA (gene 6790), sequence (O14965 whole entry, looked up): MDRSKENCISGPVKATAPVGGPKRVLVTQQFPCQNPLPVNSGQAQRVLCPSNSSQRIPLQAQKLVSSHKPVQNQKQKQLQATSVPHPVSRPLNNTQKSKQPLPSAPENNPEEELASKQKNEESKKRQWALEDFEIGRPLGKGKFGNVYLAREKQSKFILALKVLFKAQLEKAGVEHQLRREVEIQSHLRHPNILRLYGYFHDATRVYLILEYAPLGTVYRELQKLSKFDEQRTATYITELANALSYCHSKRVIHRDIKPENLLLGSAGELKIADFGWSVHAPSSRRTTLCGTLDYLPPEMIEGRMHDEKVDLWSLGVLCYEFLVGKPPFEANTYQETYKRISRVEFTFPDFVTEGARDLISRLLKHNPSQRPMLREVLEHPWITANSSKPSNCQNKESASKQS
Method: NVS_ENZ_hAurA is a biochemical, single-readout assay that uses extracted gene-proteins in a cell-free assay. Measurements were taken 1 hour after chemical dosing in a 384-well plate.NVS_ENZ_hAurA is one of one assay component(s) measured or calculated from the NVS_ENZ_hAurA assay. It is designed to make measurements of enzyme activity, a form of enzyme reporter, as detected with fluorescence intensity signals by Fluorescence and electrophoretic mobility shift technology.Data from the assay component NVS_ENZ_hAurA was analyzed into 1 assay endpoint. This assay endpoint, NVS_ENZ_hAurA, was analyzed in the positive analysis fitting direction relative to DMSO as the negative control and baseline of activity. Using a type of enzyme reporter, loss-of-signal activity can be used to understand changes in the enzymatic activity as they relate to the gene AURKA. Furthermore, this assay endpoint can be referred to as a primary readout, because this assay has produced multiple assay endpoints where this one serves a enzymatic activity function. To generalize the intended target to other relatable targets, this assay endpoint is annotated to the kinase intended target family, where the subfamily is serine/threonine kinase.
Binding assays used specific radioligands (tritiated, iodinated) with non-radioactive competitive displacement ligands in agonist or antagonist protocols (as indicated) and various reference compounds and inhibitors to titrate specific binding to receptors and transporters. Most enzyme assays (CYPs, kinases, phosphatases, proteases, HDACs) used recombinant protein and specific substrates (fluorescence mostly, some colorimetric and radioactive) and inhibitors, followed by a biochemical separation of substrate and product. All assays for the biochemical HTS were initially run in duplicate at a single concentration (10 uM for CYP450 assays and 25 uM for all others). Assay-chemical combinations meeting a pre-defined threshold (e.g., 30% inhibition and other criteria defined below) were then run in singleton concentration-response format with maximum concentration of 20 uM for CYPs and 50 uM for all others. Each assay was run with positive and negative controls, and concurrent controls on every plate. The follow-up (secondary) screen tested active chemical-pairs in concentration series, as well as a few additional assays not tested in the primary screen, some selected negative inactives, and several cases re-run in the concentration series for confirmatory purposes.

With O=C(O)CC(O)C(=O)O (stereo not given) as the compound, how does the outcome read?
Its outcome is “inactive”.

Cc1ccc(N)cc1O was tested. Which outcome did it give?
The outcome was “inactive”.

For O=C(c1ccc(O)cc1O)c1ccc(O)cc1O, which AC50 is on record?
Its AC50 is 22.2 µM (active).

For CN(C)C(=O)NC1(c2ccccc2)CCN(CCC[C@]2(c3ccc(Cl)c(Cl)c3)CCCN(C(=O)c3ccccc3)C2)CC1, which outcome is on record?
Its outcome is “inactive”.

Which AC50 does the source give for S=C([S-])NCCNC(=S)[S-].[Mn+2] here?
The AC50 was 1.79 µM (active).

For CCCCCCCC/C=C\CCCCCCCC(=O)OC[C@@H](O)[C@H]1OC[C@H](O)[C@H]1O, which outcome is on record?
Its outcome is “inactive”.

Which outcome does the source give for CN(C)C(=O)NC1(c2ccccc2)CCN(CC[C@@]2(c3ccc(F)c(F)c3)CN(C(=O)c3ccccc3)CCO2)CC1 here?
The outcome was “inactive”.

O=C(O)Cc1cc(I)c(Oc2ccc(O)c(I)c2)c(I)c1 was tested. Which AC50 did it give?
The AC50 was 1.37 µM (active).

For S=C(S)NCCNC(=S)S.[Mn+2].[S-]C([S-])=NCCN=C([S-])[S-].[Zn+2], which AC50 is on record?
The AC50 was 3.99 µM (active) and 2.8 µM (active).

Which outcome does the source give for O=C(O)c1cccc(Oc2ccccc2)c1 here?
Its outcome is “inactive”.

For FC(F)(F)C(F)(F)C(F)(F)C(F)(F)C(F)(F)C(F)(F)CCI, which outcome is on record?
Its outcome is “inactive”.

For CC=Cc1ccc(O)c(OC)c1, which outcome is on record?
Its outcome is “inactive”.

O=C(Nc1ccc([N+](=O)[O-])cc1Cl)c1cc(Cl)ccc1O was tested. Which outcome did it give?
Its outcome is “inactive”.

Which AC50 does the source give for CCCCCCCCCCCCc1ccccc1S(=O)(=O)O here?
Its AC50 is 9.88 µM (active).

For CC/C(=C(\c1ccccc1)c1ccc(OCCN(C)C)cc1)c1ccccc1, which outcome is on record?
The outcome was “inactive”.

With O=C(N[C@@H](c1ccccc1)[C@@H]1CCCCN1)c1cccc(C(F)(F)F)c1Cl as the compound, how does the outcome read?
Its outcome is “inactive”.

For O=c1[nH]cnc2c1ncn2[C@H]1CC[C@@H](CO)O1, which outcome is on record?
The outcome was “inactive”.

How did the outcome turn out when O=C(c1ccc(OCCN2CCCCC2)cc1)c1c(-c2ccc(O)cc2)sc2cc(O)ccc12 was run?
Its outcome is “inactive”.

With CCCC(CCC)C(=O)O as the compound, how does the outcome read?
The outcome was “inactive”.

Which outcome does the source give for CC(C)c1ccc(C(=O)N=C(N)N)cc1S(C)(=O)=O here?
The outcome was “inactive”.

With N[C@@H](Cc1cc(I)c(Oc2ccc(O)c(I)c2)c(I)c1)C(=O)O as the compound, how does the AC50 read?
The AC50 was 4.51 µM (active).

For CC1=C(/C=C/C(C)=C/C=C/C(C)=C/CO)C(C)(C)CCC1, which outcome is on record?
The outcome was “inactive”.

With NCCO as the compound, how does the outcome read?
The outcome was “inactive”.

CN(C)c1ccc(N=NS(=O)(=O)O)cc1 was tested. Which outcome did it give?
The outcome was “inactive”.

How did the outcome turn out when COc1cc(C(=O)NC2CCN(C)CC2)ccc1Nc1ncc2c(n1)N(C1CCCC1)CC(F)(F)C(=O)N2C was run?
Its outcome is “inactive”.

For O=C(O)c1cc(N=Nc2ccc(S(=O)(=O)Nc3ccccn3)cc2)ccc1O, which outcome is on record?
Its outcome is “inactive”.

With O=C(NO)C1(NS(=O)(=O)c2ccc(Oc3ccc(F)cc3)cc2)CCOCC1 as the compound, how does the outcome read?
The outcome was “inactive”.

CC(C)(C)c1csc(-c2cc3cc(OCc4ccccc4CC(=O)O)ccc3o2)n1 was tested. Which outcome did it give?
The outcome was “inactive”.

O=C(O)c1ccc2c(c1)nc(C(=O)NC1CCN(C3CC3)CC1)n2Cc1cc(-c2ccc(Cl)s2)on1 was tested. Which outcome did it give?
Its outcome is “inactive”.

Oc1ccc2ccccc2c1 was tested. Which AC50 did it give?
The AC50 was 36.6 µM (active).

O=C(Oc1ccccc1)c1cccc(C(=O)Oc2ccccc2)c1 was tested. Which outcome did it give?
Its outcome is “inactive”.

How did the AC50 turn out when Cc1[nH]nc2c1N=C(c1ccccc1Cl)c1cc([N+](=O)[O-])ccc1N2 was run?
Its AC50 is 0.00702 µM (active).

With O=C(O)Cc1cc(I)c(Oc2cc(I)c(O)c(I)c2)c(I)c1 as the compound, how does the AC50 read?
Its AC50 is 0.00511 µM (active).

For COc1ccc2sc(C(=O)Nc3nnn[nH]3)c(OC(C)C)c2c1, which AC50 is on record?
Its AC50 is 9.98 µM (active).

With c1ccc2ccccc2c1 as the compound, how does the outcome read?
Its outcome is “inactive”.

With OCCOCCOCCO as the compound, how does the outcome read?
The outcome was “inactive”.

With c1ccc2[nH]c(-c3cscn3)nc2c1 as the compound, how does the AC50 read?
The AC50 was 17 µM (active).

Which outcome does the source give for Cc1cc(CCN2CCN(c3nsc4ccccc34)CC2)cc2c1NC(=O)CC2(C)C here?
Its outcome is “inactive”.

CN(C)c1ccc(Cc2ccc(N(C)C)cc2)cc1 was tested. Which outcome did it give?
Its outcome is “inactive”.

Which outcome does the source give for N#CCCCCC#N here?
Its outcome is “inactive”.
